High-throughput results as filed in PubChem BioAssay.
12-LOX inh = inhibitors of human 12S-lipoxygenase ALOX12; Potency, µM (titrated, usually from 108 µM), without a hit: top-dose activity change, negative = inhibition, usual class: inhibitors; purified 12hLO, xylenol orange hydroperoxide absorbance; P18054; AID 1671190; 1.1% of 580,000 active; further: on the % scale 0 is the no-effect control and ±100 the full control effect
Target sequence (P18054 whole entry, looked up): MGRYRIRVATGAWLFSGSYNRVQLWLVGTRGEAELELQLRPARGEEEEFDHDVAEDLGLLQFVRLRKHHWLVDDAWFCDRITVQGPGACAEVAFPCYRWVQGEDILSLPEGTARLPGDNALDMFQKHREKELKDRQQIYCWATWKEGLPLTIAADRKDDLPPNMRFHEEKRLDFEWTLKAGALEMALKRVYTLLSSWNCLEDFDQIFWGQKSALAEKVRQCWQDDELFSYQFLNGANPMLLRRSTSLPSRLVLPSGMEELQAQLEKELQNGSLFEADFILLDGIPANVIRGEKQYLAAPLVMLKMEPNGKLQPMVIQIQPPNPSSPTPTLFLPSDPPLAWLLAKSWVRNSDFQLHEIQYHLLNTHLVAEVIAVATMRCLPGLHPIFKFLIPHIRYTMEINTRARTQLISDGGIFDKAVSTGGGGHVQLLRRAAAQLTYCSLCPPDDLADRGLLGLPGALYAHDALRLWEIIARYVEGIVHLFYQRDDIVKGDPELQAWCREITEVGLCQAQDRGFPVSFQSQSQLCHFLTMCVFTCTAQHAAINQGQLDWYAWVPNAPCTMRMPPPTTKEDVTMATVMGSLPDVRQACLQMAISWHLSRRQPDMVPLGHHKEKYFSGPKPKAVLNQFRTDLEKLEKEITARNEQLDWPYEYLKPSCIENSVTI
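Purified human 12hLO (150 nM final) in 25 mM Hepes, 0.01% Triton X-100, pH 7.0 was preincubated 15 min at room temperature with compound. Then 40 uM arachidonic acid was added, 30 min. Hydroperoxide was read by Fe-XO absorbance ratio 573/405 nm.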
PINK1 modulator = PINK1 expression modulation; PINK1 immunofluorescence, high-content cytometry, 24 h; Potency, µM (series often up to 76.6 µM), inactives show at the highest dose activation (PINK1 increase), usual class: activators; 0.2% of 410,000 active; active means well fitted activation curve with a large enough effect; inconclusive means small, poorly fitted or top-dose-only effect; cell line not stated here; further: % of control where 0% means no effect; nearly all actives have a fitted effect of over 65% in size
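Stable cell line treated 24 h with compounds at 5 concentrations (CCCP controls), then fixed and immunostained for PINK1 plus nuclear and cell stains; PINK1 immunofluorescence quantified by laser-scanning microplate cytometry.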
KB-V1 MDR tox = KB-V1 MDR subline cytotoxicity | KB-V1 MDR cells viability, CellTiter-Glo, 72 h | Potency, µM (titrated, usually from 46.1 µM), most hits filed as cytotoxic | 3.4% of 400,000 active | AID 1347076; further: on the % scale 0 is the no-effect control and ±100 the full control effect; nearly all actives have a fitted effect of over 60% in size
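Drug-selected KB-V1 cells, grown in DMEM lacking phenol red with 10% FBS, receive compound titrations; after three days at 37 degrees C, surviving cell ATP is quantified by CellTiter-Glo luminescence and responses normalized and curve-fitted.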
KB-3-1 tox = kills parental KB-3-1 adenocarcinoma cells | KB-3-1 viability, CellTiter-Glo ATP luminescence, 72 h | AID 1347075 | Potency, µM (titrated, usually from 46.1 µM), usual class: cytotoxic | 1.4% of 400,000 active; further: on the % scale 0 is the no-effect control and ±100 the full control effect; nearly all actives have a fitted effect of over 60% in size
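Cytotoxicity measured as CellTiter-Glo luminescence after 72 h at 37 C. Compound titrations were pinned onto drug-naive KB-3-1 parental adenocarcinoma cells grown in DMEM with 10% FBS, and normalized data fitted to concentration-response curves.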
SW480 rerep = induces DNA re-replication in SW480 colon adenocarcinoma cells | SW480 DNA re-replication, Hoechst DNA content imaging, 48 h | Potency, µM (titrated, usually from 46.1 µM), for inactives: at the top dose re-replication activation, most hits filed as activators | 1.8% of 340,000 active; further: % of control where 0% means no effect; nearly all actives have a fitted effect of over 55% in size
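250 cells/well; 23 nL cpd via pin tool; 48 hr, 37 C, 5% CO2; Hoechst 40 min; imager read of total nuclear intensity, ex 405/em 500-530 nm.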
MCF10A rerep = induces DNA re-replication in MCF 10a normal breast cells; MCF 10A DNA re-replication, Hoechst nuclear intensity, 48 h; Potency, µM (doses to about 46.1 µM), inactives show at the highest dose activity, positive = re-replication, most hits filed as activators; 2.9% of 350,000 active; further: % of control where 0% means no effect; nearly all actives have a fitted effect of over 50% in size
* = called active by the depositor; i = inactive; ? = inconclusive; · = no result shown; [ ] = dose if it differs, or a comment. A selection: hits, their analogues and other compounds. The true share with any hit is near 5.8%. Unless noted, the call rests on the fitted dose curve; in most records, active means well fitted curve in the direction sought with a large enough effect; inconclusive means small, poorly fitted or top-dose-only effect, or another doubt; inactive means no such curve, though single readings can be large; an effect the other way counts as inactive or inconclusive. Potency means the concentration at half of the fitted maximal effect.

SMILES | 12-LOX inh | PINK1 modulator | KB-V1 MDR tox | KB-3-1 tox | SW480 rerep | MCF10A rerep
Cc1ccc(N(C(=O)Cn2nnc3ccccc32)C(C(=O)NC2CCCCC2)c2cn(C)nc2C)cc1 (stereo unspecified) | -13.1% | 5.1%[38.3 µM] | i | i | 0.6% | -4.8%
C/C(=N/Nc1ccc(C(=O)O)cc1)c1ccc2c(c1)Nc1ccccc1S2 | 28.2µM* | -0.1% | i | i | 18.4µM* | 16.4µM*
COc1ccc(Cl)cc1NS(=O)(=O)c1ccc(OC)c(OC)c1 | 0.0% | -1.8% | 16.4µM* | i | -5.9% | 0.8%
O=C1CC2CCN(C(=O)c3ccccc3)CC2CCN1 (stereo unspecified) | 50.1µM* | · | · | · | · | ·
CCN(C(=O)CCc1nc(-c2ccc(C)cc2)no1)c1cc(C)ccc1C | -24.7% | -0.3% | i | i | · | ·
Clc1ccccc1OCCCCn1ccnc1 | 16.9% | 0.6%[38.3 µM] | i | i | -6.4% | -1.4%
COc1ccc(-c2cc(-c3nc(-c4ccc(Br)cc4)no3)[nH]n2)c(OC)c1 | 5.8% | · | · | · | · | ·
O=C(CCCN1C(=O)/C(=C/c2cccs2)SC1=S)Nc1cccnc1 | -14.4% | 7.8% | i | i | -46.1% | -28.2%
COc1ccc(C2c3c(-c4ccccc4O)n[nH]c3C(=O)N2Cc2ccco2)cc1OC (stereo unspecified) | 10.3% | 4.2% | i | i | -2.6% | 10.8%
COC(=O)[C@@]12C[C@@H](CC(=O)NCCc3ccccc3OC)C(=O)N(CCc3ccc(OC)c(OC)c3)C1=CCC(C)(C)C2 | -20.7% | · | 20.6µM* | ? | · | ·
CCOC(=O)CCN(Cc1cccs1)S(=O)(=O)c1ccc(Cl)cc1 | 0.5% | 3.0% | 14.6µM* | i | -6.7% | 0.4%
C=CCNc1nc2c(c(=O)[nH]c(=O)n2C)n1CCCC | 34.4% | · | · | · | · | ·
COc1ccc(NS(=O)(=O)c2cc(NC(=O)c3sccc3C)ccc2N2CCOCC2)cc1 | -1.4% | 1.1% | i | 7.31µM* | ? | ?
Cc1cc(N/N=C/c2ccc(N(C)C)cc2)nc(NCc2ccccc2)n1 | -7.6% | 5.0% | i | i | 20.6µM* | 8.2µM*
COC(=O)C1=CN(c2ccccc2OC)C(N)=C(C#N)C1c1cccc([N+](=O)[O-])c1 (stereo unspecified) | ? | · | 4.11µM* | 4.61µM* | · | ·
O=C(Nc1ccc(Cl)cc1C(=O)NCC1CCCO1)c1ccco1 (stereo unspecified) | 12.3% | 2.6%[38.3 µM] | 8.2µM* | ? | -3.3% | ?
CCCn1nc(C(=O)NNC(=O)c2ccc(OC(F)F)cc2)c2ccccc2c1=O | -0.2% | 0.4% | i | i | -7.3% | -9.2%
O=C(/C=C/c1ccc(O)cc1)c1ccc(O)cc1O | ? | 3.5% | ? | ? | -53.2% | 14.6µM*
CCOc1ccc(Nc2nc(-c3cc(C)ccc3C)cs2)cc1 | 2.9% | · | · | · | · | ·
COc1ccc(OCCN2CCN(S(=O)(=O)c3ccccc3C(F)(F)F)CC2)cc1 | 254.3% | -1.0% | 2.31µM* | ? | -4.9% | -0.5%
Cc1cc(Cl)cc(C)c1OCCCCn1ccnc1 | ? | ? | ? | i | -10.7% | 5.0%
COc1ccc(/C=N/NC(=O)c2ccc(COCC(F)(F)C(F)F)cc2)cc1 | -14.5% | 29.8% | ? | i | -19.4% | -28.2%
O=C(CN(c1ccc(Cl)cc1)S(=O)(=O)c1ccc(Cl)c([N+](=O)[O-])c1)NCCc1ccc(F)cc1 | 13.6% | 0.2% | i | i | 6.4% | 3.66µM*
O=C(c1ccco1)N(CCC(c1ccccc1)c1ccco1)Cc1ccc(F)cc1 (stereo unspecified) | ? | 0.9%[38.3 µM] | 7.31µM* | i | ? | 10.3µM*
COc1ccccc1Nc1nc(-c2c(C)nc3ncccn23)cs1 | -17.1% | 4.8% | 7.31µM* | ? | ? | 9.2%
SMILES | 12-LOX inh | PINK1 modulator | KB-V1 MDR tox | KB-3-1 tox | SW480 rerep | MCF10A rerep
CCOC(=O)c1ccc2ncc(C(=O)OCC)c(NCCCOC(=O)C(C)(C)C)c2c1 | 11.1% | · | · | · | · | ·
CCN(C(=O)C(=O)c1c(C)[nH]c2ccccc12)c1cccc(Cl)c1 | 11.6% | · | · | · | · | ·
COCCNC(=O)N1CCC(OC2CCN(Cc3ccccc3)CC2)CC1 | 84.9% | · | · | · | · | ·
Cc1cccc(N2CCN(CC3CCCCC3)CC2)c1C | -12.1% | 16.9% | i | i | -43.8% | -1.1%
S=c1[nH]nc(C2CCCCC2)n1/N=C/c1ccccn1 | 17.8µM* | 0.0% | i | i | -16.5% | -1.2%
O=C(NC1CCCCCCC1)C1CCN(c2nc3ccccc3o2)CC1 | -29.2% | -2.4%[38.3 µM] | 2.31µM* | 18.4µM* | 0.2% | -2.6%
Cc1cc(Nc2ccc(Cl)cc2)nc(NCc2ccccc2)n1 | ? | -2.6% | 20.6µM* | ? | ? | ?
CC(C)OC(=O)Cc1nc2sc(-c3ccccc3)cc2c(=O)[nH]1 | · | 0.2% | ? | i | -1.4% | 14.1%
CCCCCCCCCCCCCC[N+](C)(C)Cc1ccccc1 | -6.4%[22.9 µM] | 0.7% | i | 18.4µM* | 26.6µM* | 26.6µM*
COc1cc2c(cc1OC)C1=C(C#N)CCC(=O)N1CC2 | 21.7% | -1.5% | 4.61µM* | 16.4µM* | -6.7% | 1.8%
N#C/C(=C\c1ccc(OC(=O)c2ccc(Cl)cc2)cc1)C(=O)Nc1ccccc1C(F)(F)F | 12.3% | · | · | · | · | ·
O=C(NC(=S)N(CCc1ccccc1)CCc1ccccc1)c1ccco1 | ? | 2.0% | 6.51µM* | ? | ? | 14.3%
CCn1c(N2CCN(S(=O)(=O)c3ccccc3C(F)(F)F)CC2)nc2ccccc21 | ? | 0.6% | 18.4µM* | i | 10.5% | ?
CCc1cc(-c2n[nH]c(C)c2-c2ccccc2Cl)c(O)cc1OC | 39.8µM* | 6.2% | i | i | 10.1% | ?
C[n+]1cn(/N=C/c2ccccc2)c2ccccc21 | ? | 0.6% | i | i | 1.9% | 7.7%
O=S(=O)(c1ccccc1)N1CCN(Cc2ccccc2C(F)(F)F)CC1 | ? | 2.0% | i | i | -2.7% | ?
COc1ccc(CC(=O)c2ccc(OC)c(OC)c2C)cc1OC | -12.3% | 1.2% | 2.31µM* | 6.51µM* | ? | 0.0%
O=C(N/N=C/c1cc(Br)c(Br)o1)c1ccc2c(c1)OCCO2 | 117.7% | 1.8% | ? | i | -0.5% | 13µM*
O=C(CCNc1cc(Cl)cc(Cl)c1)c1cccs1 | 3.7% | · | i | i | 1.4% | 23.1µM*
CCc1nc2ccccc2c(NC(=O)CN(C)C)c1C | -3.4% | · | · | · | · | ·
COc1ccc(C(=O)N/N=C/c2ccccn2)cc1OC | 0.1% | -0.7% | ? | i | -4.6% | 0.3%
O=C(Cc1csc(Nc2nc(=S)[nH]c3ccccc23)n1)N1CCN(c2cccc(C(F)(F)F)c2)CC1 | -2.3% | 5.2% | 23.1µM* | 13µM* | 9.1% | ?
CN(Cc1cccnc1)c1nc2c(c(=O)[nH]1)CCN(Cc1cc(Cl)ccc1F)CC2 | 15.8% | · | · | · | · | ·
Cc1cc(C)c(CNC(=O)c2nc(-c3ccc(CN(C)C)cc3)cc3c2ccn3C(C)C)c(=O)[nH]1 | 20.0% | · | · | · | · | ·
O=C(OCC(=O)c1c[nH]c2ccccc12)c1ccc([N+](=O)[O-])s1 | -25.3% | -0.5% | ? | i | 20.6µM* | -12.2%
CCC(=O)N/C(N)=N/c1nc(C)c2cc(C)ccc2n1 | 11.0% | · | · | · | · | ·
